NIH3T3 tox = cytotoxic compounds in NIH 3T3 cells; NIH 3T3 viability, CellTiter-Glo ATP luminescence, 48-72 h; Potency, µM (titrated, usually from 96.7 µM), for inactives: top-dose activity change, negative = cytotoxicity, usual class: inhibitors; hit rate 4.3% among 94,000; AID 1345082; note: nearly all actives have a fitted effect of over 55% in size
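Cells were seeded at 400 per well, treated with pin-transferred compound, and kept 48 or 72 hr at 37 °C before CellTiter-Glo addition and luminescence imaging of cellular ATP.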
hNpr1 antagonist = human Npr1 receptor antagonism | P16066 | HEK293 hNpr1 GloSensor cGMP, ANP-stimulated luminescence | Potency, µM (doses to about 46.3 µM), without a hit: top-dose activity change, negative = inhibition, most hits filed as inhibitors | hit rate 1.6% among 76,000; calls by dose curve; note: nearly all actives have a fitted effect of over 60% in size
Target sequence (P16066 whole entry, looked up): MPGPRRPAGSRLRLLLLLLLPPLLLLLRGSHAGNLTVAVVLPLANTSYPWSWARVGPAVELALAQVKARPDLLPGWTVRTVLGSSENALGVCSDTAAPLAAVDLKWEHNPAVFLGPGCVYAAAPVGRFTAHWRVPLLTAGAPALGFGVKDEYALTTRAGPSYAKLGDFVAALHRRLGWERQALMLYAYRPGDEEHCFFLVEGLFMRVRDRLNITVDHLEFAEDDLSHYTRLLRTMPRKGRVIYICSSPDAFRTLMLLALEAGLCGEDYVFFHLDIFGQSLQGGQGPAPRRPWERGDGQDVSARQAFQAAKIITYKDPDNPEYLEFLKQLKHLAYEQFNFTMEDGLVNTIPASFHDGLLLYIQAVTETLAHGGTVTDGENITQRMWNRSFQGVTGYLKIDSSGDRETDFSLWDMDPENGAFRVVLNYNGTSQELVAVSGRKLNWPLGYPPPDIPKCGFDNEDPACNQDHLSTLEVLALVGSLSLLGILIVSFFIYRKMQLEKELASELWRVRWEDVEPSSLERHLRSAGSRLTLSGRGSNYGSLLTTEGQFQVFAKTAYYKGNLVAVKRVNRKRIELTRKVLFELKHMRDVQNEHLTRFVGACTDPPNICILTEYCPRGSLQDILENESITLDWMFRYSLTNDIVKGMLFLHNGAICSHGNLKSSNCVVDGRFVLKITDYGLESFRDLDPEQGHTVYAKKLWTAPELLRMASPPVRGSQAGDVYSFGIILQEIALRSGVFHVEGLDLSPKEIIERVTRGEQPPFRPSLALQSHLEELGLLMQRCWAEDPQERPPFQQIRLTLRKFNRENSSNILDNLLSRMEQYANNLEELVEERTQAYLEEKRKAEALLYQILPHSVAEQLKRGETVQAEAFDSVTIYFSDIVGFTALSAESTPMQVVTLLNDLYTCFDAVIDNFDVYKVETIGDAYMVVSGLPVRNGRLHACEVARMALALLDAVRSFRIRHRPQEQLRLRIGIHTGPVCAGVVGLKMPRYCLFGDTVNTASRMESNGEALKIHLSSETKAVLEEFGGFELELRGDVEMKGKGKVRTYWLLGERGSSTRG
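Compound pre-incubated 30 min at room temperature on GloSensor-loaded HEK293 cells stably carrying hNpr1 and the pGS-40F cGMP biosensor. Stimulation uses hNppA at 0.1 nM final; luminescence is taken at baseline and 20 min post-agonist.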
HEK cytotox = HEK 293 cell cytotoxicity; HEK 293 viability, ATP luminescence (CellTiter-Glo), 48-72 h; Potency, µM (top dose mostly 115 µM), for inactives: top-dose activity change, negative = cytotoxicity, most hits filed as inhibitors; hit rate 6.6% among 94,000; note: nearly all actives have a fitted effect of over 60% in size
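250 HEK 293 cells/well; compound by pintool; incubated 48 or 72 hr at 37 degree Celsius; CellTiter-Glo added, 10 min RT, luminescence imaged.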
FLuc inh = blocks purified firefly luciferase enzyme activity; Potency, µM (series often up to 115 µM), usual class: inhibitors; P08659; purified P. pyralis luciferase, luminescence, biochemical; hit rate 2.5% among 76,000; note: nearly all actives have a fitted effect of over 65% in size
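Purified P. pyralis luciferase (10nM final) in 50mM Tris acetate pH 7.5, 10mM Mg acetate, 0.01% Tween-20, 0.05% BSA with 10uM D-luciferin and 10uM ATP. Compounds titrated qHTS. Luminescence imaged on CCD.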
* = called active by the depositor; i = inactive; ? = inconclusive; nt = no result given; ! = a repeat was not active; [ ] = remark or other dose. Shown are actives, neighbours in structure and some others; about 11% of the full set was active somewhere. Unless noted, calls come from the whole dose curve; as a rule, active = well fitted curve in the direction sought with a large enough effect; inconclusive = small, poorly fitted or top-dose-only effect, or another doubt; inactive = no such curve, though single readings can be large; an effect the other way counts as inactive or inconclusive. % is set by controls: 0 for no effect and ±100 for the full control effect; potency is the fitted concentration of half-maximal effect.

SMILES	NIH3T3 tox	hNpr1 antagonist	HEK cytotox	FLuc inh
CCCc1cc(N2CCC(N[C@@H]3CCNC3)CC2)nc(C)n1	-18%	4%	1%	i
COc1cccc(-c2ccc(C(=O)NCCNC(=O)c3cccnc3)cc2)c1	-24%	nt	?	nt
COc1cccc(CN2Cc3nc(-c4cccc(O)c4)ccc3OCC2=O)c1	?	-22%[70.6 µM]	100µM*	i
COCCN1Cc2ccc(NCc3ccccc3)nc2C(C)(C(=O)NC2COC2)C1 (centres undefined)	?	7%[70.6 µM]	?	i
CCN(C)C(=O)CCc1c(C)nn(-c2ccccc2)c1Oc1ccccc1F	?	-17%	40µM*	i
C(Cc1noc(C2CNC2)n1)OCC1CC1	16µM*	-30%	11µM*	i
COc1ccc(NC(=O)Nc2cccn3nc(C(C)C)nc23)cc1	?	-12%	?	45µM*
Cc1ccc(-c2cn3c(n2)CO[C@@H](CNC(=O)NCc2ccccc2)C3)cc1	-17%[138 µM]	0%[70.6 µM]	?	71µM*
CC(C)(C)c1ccc(C(=O)Nc2nc3c(s2)C[C@@H]2[C@](C)(CO)[C@H](O)CC[C@@]2(C)[C@@H]3CC(=O)N2CCC(C(N)=O)CC2)cc1	28µM*	-8%	?	?
O=C1COc2ccc(-c3cccc(O)c3)nc2CN1Cc1ccc(C(F)(F)F)cc1	?	-18%[70.6 µM]	?	i
COc1ccc(-c2cc(-c3cccc(CO)c3)cn3cncc23)cc1	56µM*	-20%[70.6 µM]	79µM*	i
COc1ccc(-c2nnc([C@H]3CCN(S(C)(=O)=O)C3)o2)cc1	-18%[138 µM]	0%[70.6 µM]	i	i
Cc1noc(C)c1C(=O)N1CC(CN2C(=O)c3c(c(C)nn3-c3ccccc3)C2C)C1 (centres undefined)	-18%	nt	-4%	nt
COCC(=O)NC1CCC12CCN(Cc1cccc(C)c1)CC2 (centres undefined)	-5%	1%	1%	i
Cc1ccccc1-n1nc(C)c(CCC(=O)N(C)C(C)C)c1Oc1ccccc1F	?	-19%	45µM*	i
O=C(c1ccoc1)N1CCC2(CC1)N=C(c1cccc(Br)c1)NO2	-18%	-1%	-8%	i
OCC1(Cc2ccccc2Cl)CCN(Cc2cc3ccccc3o2)CC1	?	?	18µM*	i
Oc1ccc(CN2CC(CNc3ccccc3)C3(C2)CN(c2ccccc2)C3)cc1 (centres undefined)	25µM*	-22%[70.6 µM]	40µM*	i
CN(Cc1cccnc1)Cc1nc(C2(O)CCN(Cc3ccccc3)CC2)cs1	?	-17%[70.6 µM]	?	i
COc1ccc(OCC2CC3(CCCCC3)CN2S(=O)(=O)c2c(C)noc2C)cc1 (centres undefined)	-28%	nt	28µM*	nt
COc1ncccc1-c1cnc2[nH]cc(CC(=O)Nc3ccncc3)c2c1	32µM*	?	63µM*	i
CCOC(=O)CCCOc1cccn2c(=O)c(-c3cc(C)n(-c4ccc(Cl)cc4)n3)c(C)nc12	-11%	0%	-21%	i
C=CCNC(=O)N[C@H]1CCN2C(=O)c3cc(-c4cc(Cl)ccc4OC)ccc3NC(=O)[C@@H]2C1	?	-4%	-21%	i
Cc1cc(F)ccc1OC1CN(C(=O)c2ccccn2)C1	?	-2%[70.6 µM]	?	50µM*
COc1ccc(-c2cnc3[nH]cc(CC(=O)N(C)C)c3c2)cc1	13µM*	?	?	22µM*
COC(=O)[C@@H]1Cc2c([nH]c3ccccc23)[C@H]2C[C@@H](NCCNC(C)=O)C[C@@H](c3ccc(C(C)C)cc3)N21	28µM*	-25%	13µM*	i
CCCN(C)C(=O)Cc1ccc(N(Cc2ccc(F)cc2)C(=O)c2ccco2)cc1	?	-12%	?	i
CC1CCN(CC2CCCCCN2C(=O)Nc2ccc3c(c2)OCCO3)CC1 (centres undefined)	-14%	-13%	?	16µM*
COc1cccc(OC)c1CN1CC(O)CN(C(=O)OCC(C)C)CC1=O (centres undefined)	-19%	nt	?	nt
CS(=O)(=O)N1CCC2(CC1)CC(CC(=O)N1CCC(Cc3ccccc3)CC1)CCO2 (centres undefined)	-9%	nt	?	nt
